Activity data for 31 molecules are collected here from PubChem BioAssay.

For assay [1], the target named is Tumor necrosis factor receptor superfamily member 10B (Homo sapiens) (UniProt O14763). Put plainly: viability loss of caspase-8 NB7 cells with TRAIL – with/without TRAIL, luminescence panel, confirmation (AID 651596). The following applies: NB7 neuroblastoma + caspase-8, TRAIL sensitization, NB7 Caspase-8, with TRAIL, mean of runs, at 10 µM, stronger effect = higher value.
Test in assay [2]: as above
Conditions: NB7 neuroblastoma + caspase-8, without TRAIL, NB7 Caspase-8, without TRAIL, mean of runs, at 10 µM.

Chain of Tumor necrosis factor receptor superfamily member 10B (Homo sapiens) (O14763 whole entry, looked up): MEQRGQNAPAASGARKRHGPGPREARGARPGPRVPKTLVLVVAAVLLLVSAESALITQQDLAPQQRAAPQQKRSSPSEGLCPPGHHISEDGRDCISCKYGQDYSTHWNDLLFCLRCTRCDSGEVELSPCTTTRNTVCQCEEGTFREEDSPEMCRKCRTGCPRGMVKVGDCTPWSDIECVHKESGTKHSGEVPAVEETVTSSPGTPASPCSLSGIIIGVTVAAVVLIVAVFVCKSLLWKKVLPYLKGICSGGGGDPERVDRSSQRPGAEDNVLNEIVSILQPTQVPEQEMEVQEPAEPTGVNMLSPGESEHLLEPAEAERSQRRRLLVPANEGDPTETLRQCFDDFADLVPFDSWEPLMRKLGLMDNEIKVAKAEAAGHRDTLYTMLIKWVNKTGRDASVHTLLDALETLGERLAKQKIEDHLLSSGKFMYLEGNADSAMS

Take `Nc1c(C(=O)Nc2nc3ccccc3s2)sc2nc(-c3cccs3)ccc12`: the figures for the activity in assay [1] and in assay [2] were 97.8% and 98.7%, respectively.

With `O=C(Nc1nc2ccccc2[nH]1)c1ccc(OC(F)F)cc1`, the activity in assay [1] is 95.3%; in assay [2] it was 94.6%.

Turning to `O=C1c2ccccc2S(=O)(=O)c2cc(N3CCOCC3)ccc21`, the activity in assay [1] is 73.2%; in assay [2] it was 73.9%.

Turning to `CCCCc1ccc(NC(=O)c2ccc(N(C)S(C)(=O)=O)cc2)cc1`, the activity in assay [1] was determined as 25.8%; in assay [2], 19.9%.

Turning to `COCCNC(=O)c1c[nH]c2ccc(S(=O)(=O)N3CCc4ccccc43)cc2c1=O`, the results for the activity in assay [1] and in assay [2] were 74.2% and 82.7%, respectively.

Regarding `COc1cc(C2Nc3ccccc3C(=O)N2c2ccc3c(c2)OCCO3)ccc1OCC(C)C` (configuration not stated), the activity was found to be 64.9% in assay [1] and 63.5% in assay [2].

Turning to `Nc1nc(-c2ccc(-c3ccccc3)cc2)cs1`, the activity in assay [1] is 51.2%; in assay [2] it was 50.7%.

Regarding `Cc1nc(N)nc(N)c1/C=C/C(C)(C)c1ccc(Cl)cc1`, the activity in assay [1] stood at 54.5%; in assay [2], 61.7%.

With `O=C(OCc1cc(=O)oc2cc(O)ccc12)c1cc(S(=O)(=O)N2CCOCC2)ccc1F`, the activity in assay [1] amounted to 84.1%; in assay [2] it was 70.9%.

Consider `COc1ccc(N2C(N)=NC(N)=NC2(C)C)cc1`, for which the figures for the activity in assay [1] and in assay [2] were 78.6% and 86.5%, respectively.

As for `Cc1ccc(/C=N/NC(=O)c2cc(C)oc2C)cc1`, the results for the activity in assay [1] and in assay [2] were 45.1% and 55%, respectively.

With `Cc1ccc(N2Cc3ccccc3C2=O)cc1`, the activity in assay [1] came to 64.7%; in assay [2], 59.3%.

Regarding `Cc1ccnc(NC(=S)NC(=O)c2cccs2)c1`, the figures for the activity in assay [1] and in assay [2] were 90% and 87.7%, respectively.

In the case of `C/C(=N\Nc1nc2ccccc2s1)c1cccs1`, the activity was 52.8% in assay [1] and 30.2% in assay [2].

`CCOc1ccc2cc(C#N)c(SCC(=O)OC)nc2c1`: the activity in assay [1] is 57.9%; in assay [2] it was 50.3%.

`CCc1ccc(NC(=O)c2nc(S(=O)(=O)Cc3ccccc3)ncc2Cl)cc1`: the activity came out at 51.2% in assay [1] and 86.6% in assay [2].

With `CCn1cc(/C=C/C(=O)c2ccc(O)cc2)c(C)n1`, the activity in assay [1] was 63.8%; in assay [2] it was 57.5%.

`CCOC(=O)C1=C(C)OC(=Cc2ccc(OC)cc2)C1=O`: the values for the activity in assay [1] and in assay [2] were 70.6% and 70%, respectively.

Take `O=c1c2ccccc2oc2ccc(NCCCn3ccnc3)cc12`: the activity in assay [1] amounted to 44%; in assay [2], 30.3%.

In the case of `CCN(c1ccccc1)S(=O)(=O)c1ccc(OC)c(NC(=O)c2cc(F)c(F)c(F)c2F)c1`, the activity in assay [1] was found to be 63.3%; in assay [2] it was 87.5%.

With `Cc1cccc(N2CCN(C(=S)Nc3ccc4nc(N5CCN(C)CC5)cc(C)c4c3)CC2)c1C`, the activity in assay [1] is 98%; in assay [2], 99.2%.

With `COc1ccc(NC(=O)c2cc([N+](=O)[O-])ccc2O)cc1`, the results for the activity in assay [1] and in assay [2] were 89.8% and 88.2%, respectively.

`CCOc1ccc(OCc2cccc(C(=O)N3CCOCC3)c2)cc1`: the results for the activity in assay [1] and in assay [2] were 58.8% and 55.5%, respectively.

Consider `CC1(C)CC(=O)C=C(c2ccc(-c3ccc4[nH]ccc4c3)cc2)C1=O`, for which the activity in assay [1] was found to be 67.8%; in assay [2], 64.4%.

In the case of `Cc1cccc2sc(NNC(=O)c3cc(-c4cccs4)nc4ccccc34)nc12`, the activity in assay [1] was 25.2%; in assay [2] it was 26.2%.

`c1ccc(-c2cn3c4c(sc3n2)CCCC4)cc1`: the activity in assay [1] and in assay [2] was 94% each time.

Take `Cc1cc(C)cc(NS(=O)(=O)c2ccc3c(c2)c(=O)n(C)c(=O)n3C)c1`: the activity turned out to be 79% in assay [1] and 82.2% in assay [2].

As to `CC(C)(C)C(=O)Nc1ccc(-c2cn3ccsc3n2)cc1`, the activity came to 95.7% in assay [1] and 95.8% in assay [2].

On to `O=c1cc(C(Cl)(Cl)Cl)oc2c1ccc1ccccc12`, for which the activity in assay [1] was determined as 62.7%; in assay [2], 65.3%.

`COc1cc(C2CC(c3cccs3)=NN2C(=O)CCl)ccc1OC(F)F` (configuration not stated): the activity in assay [1] and in assay [2] was 99.5% each time.

For the molecule `CCCC(=O)Nc1ccc(-c2csc(N/N=C\c3ccncc3)n2)cc1`, the values for the activity in assay [1] and in assay [2] were 61.5% and 65.6%, respectively.
